The results in this text go back to PubChem BioAssay AID2685 (National Center for Advancing Translational Sciences (NCATS), 2010).

About 2,100 (0.66%) of roughly 320,000 compounds were called active. Roughly 53% stayed inconclusive and do not appear here. Calls follow the shape of the dose curve; as a rule, active = well fitted inhibition curve with a large enough effect in the signal ratio, with a control signal flat (not every such curve was filed as active); inconclusive = small, poorly fitted or top-dose-only effect, or effect the other way, or a change in a side signal; inactive = flat fitted curve, though single readings scatter; the % refers to the signal ratio. The sample as a whole holds a higher share of actives than the screen did.
Potency is read from the fitted curve at half-maximal effect.

This experiment can be described thus: qHTS Assay for Lipid Storage Modulators in Drosophila S3 Cells.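 As to cell number change: cells counted by Cell Tracker Red CMTPX staining in the red channel.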 The settings on record: BODIPY lipid droplet fluorescence, 18-24 h, cells fed with added oleic acid; cell number change: measured here: cell count max response; series mostly up to 46.1 µM. The method, boiled down:
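Drosophila S3 cells loaded with oleic acid (400 uM, as added) and compounds at several concentrations; lipid droplets imaged by 488-nm laser-scanning cytometry, 500–530 nm intensity and object ratio to cell channel. Percent activity normalized to 20 uM Triacsin C.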
Background: Quantitative high-throughput screening tests each substance at several concentrations.
In the case of `Cn1c(=O)c2c(nc(NCCCO)n2CCc2ccccc2)n(C)c1=O`, the Potency entry is “inactive” and the cell number change is -21.6%. In the same order, the values of `O=C(CNc1cccc(S(=O)(=O)N2CCCC2)c1)Nc1cccc(Br)c1` are “inactive” and 14.3%.

As for `Cc1ccc(C(C)C)c(OCC(=O)Nn2c(C)nc3ccccc3c2=O)c1`, the Potency result is “inactive”.

As to `CC1CCCC(C)N1C(=O)CSc1nnc(NC(=O)c2cccs2)s1` (stereo not given), the Potency result is “inactive” and the cell number change is 3.67%. In the same order, the values of `Cn1c2ccccc2c(=O)c2ccc(C#Cc3ccccn3)cc21` are 14.6 µM (active) and -26.5%.

`CN1CCN(NC(=O)Nc2ccc(F)cc2)CC1`: the Potency entry is “inactive” and the cell number change was 17.8%.

Turning to `OC1(c2ccccc2)CCN(Cc2ccccc2)C2CCCCC21` (stereo not given), the Potency entry was “inactive” and the cell number change is -0.282%. Take `CCOc1ccc(NC(=O)COc2ccc3c(c2)CCC3)cc1OC`: the Potency result is “inactive” and the cell number change was -12.3%. As for `O=C(Cn1cnc2ccccc2c1=O)NCCC(=O)Nc1ccccc1C(F)(F)F`, the Potency was 0.0651 µM (active) and the cell number change is -3.75%.

Consider `O=C(O)CCC(=O)Nc1ccc(N=Nc2ccccc2)cc1`, for which the Potency entry was “inactive” and the cell number change turned out to be -12.6%.

For `COc1cccc(CNCC(O)COc2ccc(C(=O)c3ccccc3)cc2)c1` (stereo not given), the Potency result was “inactive” and the cell number change amounted to -29.5%. In the same order, the values of `CC(=O)Nc1ccc(S(=O)(=O)Nc2c(NC3CCCCC3)c3ccccc3oc2=O)cc1` are “inactive” and -18%. Take `CCOc1ccc(CCNC(=O)c2cc(C)on2)cc1OCC`: the Potency result is “inactive” and the cell number change is 4.47%.

On to `CC(=O)Nc1cccc(Oc2ncnc3scc(-c4ccccc4)c23)c1`, for which the Potency result was “inactive” and the cell number change came out at 1.71%. Taken in the same sequence, the figures for `OC(CNCc1cccnc1)COc1ccc2ccccc2c1` (stereo not given) were “inactive” and -3.7%.

`COc1cc(NC(=O)Cc2ccccc2)ccc1NC(=O)c1ccccc1`: the Potency is 23.1 µM (active) and the cell number change was 5.29%. Regarding `CCOCCCNC(=O)CN1C(=O)c2cccc3cccc1c23`, the Potency entry was “inactive” and the cell number change was -5.29%. In the same order, the values of `O=C(c1cc(COc2ccc3ncccc3c2)on1)N1CCCC1` are 7.31 µM (active) and -24%. As for `COc1ccc(-c2cc(CNC(=O)CCl)on2)cc1`, the Potency entry is “inactive” and the cell number change stood at 8.76%.

Take `CCOc1ccc(C(C(=O)NCC2CCCO2)N(Cc2cccnc2)C(=O)c2snc(C(N)=O)c2N)cc1` (stereo not given): the Potency entry was “inactive” and the cell number change stood at -2.82%. On to `COc1ccc(N2CCCC2)c(NC(=O)c2ccc([N+](=O)[O-])o2)c1`, for which the Potency is 10.3 µM (active) and the cell number change is 16.1%. For the molecule `COc1cc(/C=C/C(=O)c2ccc(NS(=O)(=O)c3ccc(C)cc3)cc2)cc(OC)c1O`, the Potency result was “inactive” and the cell number change was -14.2%. `COc1ccc2c(c1)C(=O)CC(c1ccc3c(c1)OCCO3)O2` (stereo not given): the Potency result is “inactive” and the cell number change is 2.81%.

Turning to `CC(=O)Nc1ccc(C(=O)Nc2nc(-c3ccccn3)cs2)cc1`, the Potency entry is “inactive”. With `CCOc1cccc(OCCn2cnc3ccccc3c2=O)c1`, the Potency entry was “inactive” and the cell number change is 10.8%.

Regarding `Cc1ccc(S(=O)(=O)NNC(=O)CCC(=O)Nc2ccccc2)cc1`, the Potency result is “inactive” and the cell number change stood at 20.4%.
